Potency data for 40 molecules are collected here from PubChem BioAssay (Tox21).

“And” between values parts separate entries of the source, which are not always exact repeats. Identical values can stand only once. Inconclusive results are not listed. Where a call stands in place of a potency, no number is given. More than one record can exist for a structure, and the calls need not agree. The source made the active and inactive calls. The call rests on the fitted dose curve.
Further: nearly all actives have a fitted effect of over 35% in size.

System in the first assay: not listed separately
In words: Nuclear factor erythroid 2-related factor 2/antioxidant responsive element (Nrf2/ARE) small molecule agonists: luciferase reporter gene qHTS assay in human keratinocytes (AID 1919969). Further: potency means the concentration at half of the fitted maximal effect. As to conditions: KeratinoSens HaCaT ARE-luciferase, luminescence, 24 h; series mostly up to 92.4 µM.
Regarding `N#Cc1ccccc1`, the Potency result is “inactive”.

For the molecule `C=C(CC(=O)O)C(=O)O`, the Potency result was “inactive”.

As to `O=C(OCC1CCC2OC2C1)C1CCC2OC2C1` (stereo not given), the Potency result is “inactive”.

As for `CC(=O)NS(=O)(=O)c1ccc(N)cc1`, the Potency entry was “inactive”.

Consider `Cc1cc(CC(=O)O)n(C)c1C(=O)c1ccc(Cl)cc1`, for which the Potency result is “inactive”.

Consider `CCCCNS(=O)(=O)c1ccccc1`, for which the Potency entry was “inactive”.

Consider `C[C@]12C=CC(=O)C=C1CC[C@H]1[C@@H]3C[C@@H](O)[C@](O)(C(=O)CO)[C@@]3(C)C[C@H](O)[C@@]12F`, for which the Potency entry was “inactive”.

For the molecule `Cc1cc(C)c(O)c(C)c1`, the Potency result is “inactive”.

With `Nc1ccc(S(=O)(=O)Nc2cnc3ccccc3n2)cc1`, the Potency result was “inactive”.

For the molecule `COC(=O)[C@H]1[C@H]2C[C@@H]3c4[nH]c5cc(OC)ccc5c4CCN3C[C@H]2C[C@@H](OC(=O)c2cc(OC)c(OC)c(OC)c2)[C@@H]1OC`, the Potency result is “inactive”.

Regarding `CN(C)c1ccc(C(=C2C=CC(=[N+](C)C)C=C2)c2ccccc2)cc1`, the Potency was 1.22 µM (active).

As for `c1ccc2cc(Nc3ccc(Nc4ccc5ccccc5c4)cc3)ccc2c1`, the Potency result was “inactive”.

Take `COCCc1ccc(OCC(O)CNC(C)C)cc1` (stereo not given): the Potency result is “inactive”.

Consider `COc1ccc([C@@H]2CC(=O)c3c(O)cc(O[C@@H]4O[C@H](CO[C@@H]5O[C@@H](C)[C@H](O)[C@@H](O)[C@H]5O)[C@@H](O)[C@H](O)[C@H]4O)cc3O2)cc1OC`, for which the Potency entry is “inactive”.

`CC(=O)N[C@@H](CS)C(=O)O`: the Potency result is “inactive”.

Consider `OCC1CCCO1` (stereo not given), for which the Potency result is “inactive”.

In the case of `CC(=O)OCc1ccc2c(c1)OCO2`, the Potency result was “inactive”.

With `Cc1cc(C)c(C)cc1C`, the Potency result is “inactive”.

With `Oc1c(Cl)cc(Cl)c(Cl)c1Cl`, the Potency entry is “inactive”.

With `CC1(C)C(=O)N(Cl)C(=O)N1Cl`, the Potency result was “inactive”.

`Cc1ccc(C)c(O)c1`: the Potency result is “inactive”.

For the molecule `NC(N)=S`, the Potency entry was “inactive”.

For `CCCCCCCCCCO`, the Potency result is “inactive”.

Consider `OCCOCCOCCOCCO`, for which the Potency entry was “inactive”.

Turning to `O=c1cc[nH]c(=S)[nH]1`, the Potency entry was “inactive”.

Take `CCCCCCCCCCCCCC(=O)O`: the Potency entry was “inactive”.

`O=S(=O)(O)c1ccc2cc(O)ccc2c1`: the Potency entry is “inactive”.

With `Oc1ccc(Cc2ccccc2O)cc1`, the Potency entry was “inactive”.

For the molecule `ClC1=C(Cl)C(Cl)(Cl)C(Cl)=C1Cl`, the Potency entry is “inactive and 61.1 µM (active)”.

Turning to `CC1(C)[C@@H]2CC[C@@]1(C)C(=O)C2`, the Potency entry was “inactive”.

Regarding `CCOC(=O)CC(=O)OCC`, the Potency result is “inactive”.

As to `CCCCOCCOCCOC(C)=O`, the Potency entry was “inactive”.

As to `CCn1c2ccccc2c2cc(N)ccc21`, the Potency result was “inactive”.

For the molecule `CC(=O)CC(=O)N(C)C`, the Potency entry is “inactive”.

In the case of `C=CCCCCCCCCCC`, the Potency entry is “inactive”.

Consider `CC1=C(/C=C/C(C)=C/C=C/C(C)=C/C(=O)O)C(C)(C)CCC1`, for which the Potency was 68.7 µM (active) and 68.5 µM (active) and 23.7 µM (active).

With `CCCCCNCCCCC`, the Potency entry was “inactive”.

Turning to `O=C(CC(C(=O)OC1CCCCC1)S(=O)(=O)O)OC1CCCCC1` (stereo not given), the Potency result was “inactive”.

Turning to `CN(C)CCOC(=O)COc1ccc(Cl)cc1`, the Potency entry is “inactive”.

In the case of `CCCN(CCC)C(=O)SCC`, the Potency result is “inactive”.

For another assay, the target named is Gonadotropin-releasing hormone receptor (Homo sapiens) (UniProt P30968). In words: Human gonadotropin-releasing hormone receptor (GnRHR) small molecule agonists, calcium flux assay in GnRHR-HEK293 cells (AID 1920063). The conditions noted are these: calcium flux fluorescence, agonist mode; series mostly up to 57.6 µM. The gist of the method: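 Calcium-dye fluorescence, Ex/Em=480/540, recorded every 1 sec over 3 min after compound addition to GnRHR-HEK293 cells. Cells had been seeded 18 hours earlier and dye-loaded for 1 hour at 37 C. Fifteen concentrations, triplicates.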
Sequence of Gonadotropin-releasing hormone receptor (Homo sapiens) (P30968 whole entry, looked up): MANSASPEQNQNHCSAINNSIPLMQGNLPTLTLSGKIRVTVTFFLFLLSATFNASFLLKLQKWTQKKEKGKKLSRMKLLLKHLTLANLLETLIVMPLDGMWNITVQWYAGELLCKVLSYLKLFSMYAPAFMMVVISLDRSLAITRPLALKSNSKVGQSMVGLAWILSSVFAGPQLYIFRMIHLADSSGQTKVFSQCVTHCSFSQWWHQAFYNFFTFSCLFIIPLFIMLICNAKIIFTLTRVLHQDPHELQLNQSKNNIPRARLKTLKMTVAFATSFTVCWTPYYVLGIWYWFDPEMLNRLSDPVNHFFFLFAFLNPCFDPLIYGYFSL
Turning to `N#Cc1ccccc1`, the Potency entry was “inactive”.

Take `C=C(CC(=O)O)C(=O)O`: the Potency entry was “inactive”.

As for `O=C(OCC1CCC2OC2C1)C1CCC2OC2C1` (stereo not given), the Potency entry is “inactive”.

Consider `CC(=O)NS(=O)(=O)c1ccc(N)cc1`, for which the Potency entry was “inactive”.

As for `Cc1cc(CC(=O)O)n(C)c1C(=O)c1ccc(Cl)cc1`, the Potency result was “inactive”.

Turning to `CCCCNS(=O)(=O)c1ccccc1`, the Potency result is “inactive”.

With `C[C@]12C=CC(=O)C=C1CC[C@H]1[C@@H]3C[C@@H](O)[C@](O)(C(=O)CO)[C@@]3(C)C[C@H](O)[C@@]12F`, the Potency result is “inactive”.

For `Cc1cc(C)c(O)c(C)c1`, the Potency entry was “inactive”.

Regarding `Nc1ccc(S(=O)(=O)Nc2cnc3ccccc3n2)cc1`, the Potency entry was “inactive”.

In the case of `COC(=O)[C@H]1[C@H]2C[C@@H]3c4[nH]c5cc(OC)ccc5c4CCN3C[C@H]2C[C@@H](OC(=O)c2cc(OC)c(OC)c(OC)c2)[C@@H]1OC`, the Potency entry is “inactive”.

Regarding `CN(C)c1ccc(C(=C2C=CC(=[N+](C)C)C=C2)c2ccccc2)cc1`, the Potency entry was “inactive”.

Take `c1ccc2cc(Nc3ccc(Nc4ccc5ccccc5c4)cc3)ccc2c1`: the Potency entry was “inactive”.

`COCCc1ccc(OCC(O)CNC(C)C)cc1` (stereo not given): the Potency result was “inactive”.

Turning to `COc1ccc([C@@H]2CC(=O)c3c(O)cc(O[C@@H]4O[C@H](CO[C@@H]5O[C@@H](C)[C@H](O)[C@@H](O)[C@H]5O)[C@@H](O)[C@H](O)[C@H]4O)cc3O2)cc1OC`, the Potency result was “inactive”.

Turning to `CC(=O)N[C@@H](CS)C(=O)O`, the Potency result is “inactive”.

As for `OCC1CCCO1` (stereo not given), the Potency result was “inactive”.

For `CC(=O)OCc1ccc2c(c1)OCO2`, the Potency entry is “inactive”.

In the case of `Cc1cc(C)c(C)cc1C`, the Potency result is “inactive”.

As for `Oc1c(Cl)cc(Cl)c(Cl)c1Cl`, the Potency entry was “inactive”.

As for `CC1(C)C(=O)N(Cl)C(=O)N1Cl`, the Potency entry is “inactive”.

With `Cc1ccc(C)c(O)c1`, the Potency result is “inactive”.

In the case of `NC(N)=S`, the Potency result is “inactive”.

With `CCCCCCCCCCO`, the Potency entry is “inactive”.

Regarding `OCCOCCOCCOCCO`, the Potency result was “inactive”.

Regarding `O=c1cc[nH]c(=S)[nH]1`, the Potency entry is “inactive”.

For `CCCCCCCCCCCCCC(=O)O`, the Potency result is “inactive”.

For the molecule `O=S(=O)(O)c1ccc2cc(O)ccc2c1`, the Potency result was “inactive”.

On to `Oc1ccc(Cc2ccccc2O)cc1`, for which the Potency result is “inactive”.

Consider `ClC1=C(Cl)C(Cl)(Cl)C(Cl)=C1Cl`, for which the Potency result was “inactive”.

For the molecule `CC1(C)[C@@H]2CC[C@@]1(C)C(=O)C2`, the Potency result is “inactive”.

As for `CCOC(=O)CC(=O)OCC`, the Potency entry was “inactive”.

With `CCCCOCCOCCOC(C)=O`, the Potency result is “inactive”.

`CCn1c2ccccc2c2cc(N)ccc21`: the Potency result is “inactive”.

For `CC(=O)CC(=O)N(C)C`, the Potency result was “inactive”.

For `C=CCCCCCCCCCC`, the Potency result was “inactive”.

For the molecule `CC1=C(/C=C/C(C)=C/C=C/C(C)=C/C(=O)O)C(C)(C)CCC1`, the Potency entry was “inactive”.

For `CCCCCNCCCCC`, the Potency result is “inactive”.

Regarding `O=C(CC(C(=O)OC1CCCCC1)S(=O)(=O)O)OC1CCCCC1` (stereo not given), the Potency result was “inactive”.

Take `CN(C)CCOC(=O)COc1ccc(Cl)cc1`: the Potency result is “inactive”.

Take `CCCN(CCC)C(=O)SCC`: the Potency result was “inactive”.
